The supplement of paper PMC10849652
The full data set covers some 7,900 targets. This sample favours those with a hit. About 0.6% of all pairs of compound and target were hits. A number with no mark means an inactive call.

Legend:
Experiment in all cases: log2 fold change, soluble protein after heating vs DMSO (PISA); higher = thermal stabilisation; K562 cells, 10 uM, 30 min; active = over 0.2 and 3.5 SD of the protein, either way, in both replicates (recomputed)
[1] = compound: CS(=O)(=O)c1ccc(-c2cnc(N)c(C(=O)Nc3ccccc3)n2)cc1
How it was run: (§1)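 Soluble protein was quantified by TMTpro 16plex LC-MS/MS after channel sums were equalised. It was obtained as the supernatant after 21,000xg for 90 min from pooled aliquots of K562 cells (2×10^6 cells/mL, 10 μM compound, 30 min) heated for 3 min across 48°C-58°C and extracted in PBS with 0.5% NP-40 at 4°C. Thermal stability values are relative to control samples and come from duplicates. They are given as log2 fold changes.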

crizotinib = compound: C[C@@H](Oc1cc(-c2cnn(C3CCNCC3)c2)cnc1N)c1c(Cl)ccc(F)c1Cl [crizotinib]
How it was run: as §1

[2] = compound: C[C@@H]1COCCN1C2=NC(=NC(=C2)C3(CC3)S(=O)(=O)C)C4=C5C=CNC5=CC=C4
How it was run: as §1

[3] = compound: C[C@H](C1=CC=C(C=C1)C(=O)NC2=C3C=CNC3=NC=C2)N
How it was run: as §1

duvelisib = compound: C[C@H](Nc1ncnc2nc[nH]c12)c1cc2cccc(Cl)c2c(=O)n1-c1ccccc1 [duvelisib]
How it was run: as §1

gandotinib = compound: Cc1cc(Nc2cc(CN3CCOCC3)c3nc(C)c(Cc4ccc(Cl)cc4F)n3n2)n[nH]1 [gandotinib]
How it was run: as §1

tozasertib = compound: Cc1cc(Nc2cc(N3CCN(C)CC3)nc(Sc3ccc(NC(=O)C4CC4)cc3)n2)n[nH]1 [tozasertib]
How it was run: as §1

[4] = compound: Cc1cc(SCc2sc(-c3ccc(C(F)(F)F)cc3)nc2C)ccc1OCC(=O)O
How it was run: as §1

doramapimod = compound: Cc1ccc(-n2nc(C(C)(C)C)cc2NC(=O)Nc2ccc(OCCN3CCOCC3)c3ccccc23)cc1 [doramapimod]
How it was run: as §1

ispinesib = compound: Cc1ccc(C(=O)N(CCCN)[C@@H](c2nc3cc(Cl)ccc3c(=O)n2Cc2ccccc2)C(C)C)cc1 [ispinesib]
How it was run: as §1

bafetinib = compound: Cc1ccc(NC(=O)c2ccc(CN3CC[C@H](N(C)C)C3)c(C(F)(F)F)c2)cc1Nc1nccc(-c2cncnc2)n1 [bafetinib]
How it was run: as §1

[5] = compound: Cc1cccc(CC(=O)N2CCc3c2ccc(-c2cn(C)c4ncnc(N)c24)c3F)n1
How it was run: as §1

nilotinib = compound: Cc1cn(-c2cc(NC(=O)c3ccc(C)c(Nc4nccc(-c5cccnc5)n4)c3)cc(C(F)(F)F)c2)cn1 [nilotinib]
How it was run: as §1

[6] = compound: Cc1nc(Nc2n[nH]c3c2CN(C(=O)N[C@H](CN(C)C)c2ccccc2)C3(C)C)c2sccc2n1
How it was run: as §1

dasatinib = compound: Cc1nc(Nc2ncc(C(=O)Nc3c(C)cccc3Cl)s2)cc(N2CCN(CCO)CC2)n1 [dasatinib]
How it was run: as §1

[7] = compound: Cc1ncc(-c2ccnc(Nc3ccc(S(C)(=O)=O)cc3)n2)n1C(C)C
How it was run: as §1

[8] = compound: Cn1cc(-c2ccc3c(c2)CCN3C(=O)Cc2cccc(C(F)(F)F)c2)c2c(N)ncnc21
How it was run: as §1

[9] = compound: Cn1cc(-c2ccc3nnc(C(F)(F)c4ccc5ncccc5c4)n3n2)cn1
How it was run: as §1

tipifarnib = compound: Cn1cncc1[C@@](N)(c1ccc(Cl)cc1)c1ccc2c(c1)c(-c1cccc(Cl)c1)cc(=O)n2C [tipifarnib]
How it was run: as §1

mubritinib = compound: FC(F)(F)c1ccc(/C=C/c2nc(COc3ccc(CCCCn4ccnn4)cc3)co2)cc1 [mubritinib]
How it was run: as §1

Chain of UniProt P61960 (P61960 whole entry, looked up): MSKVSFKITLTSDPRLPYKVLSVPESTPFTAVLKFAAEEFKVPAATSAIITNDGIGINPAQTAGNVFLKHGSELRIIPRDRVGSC
Chain of UniProt Q9NUM4 (Q9NUM4 whole entry, looked up): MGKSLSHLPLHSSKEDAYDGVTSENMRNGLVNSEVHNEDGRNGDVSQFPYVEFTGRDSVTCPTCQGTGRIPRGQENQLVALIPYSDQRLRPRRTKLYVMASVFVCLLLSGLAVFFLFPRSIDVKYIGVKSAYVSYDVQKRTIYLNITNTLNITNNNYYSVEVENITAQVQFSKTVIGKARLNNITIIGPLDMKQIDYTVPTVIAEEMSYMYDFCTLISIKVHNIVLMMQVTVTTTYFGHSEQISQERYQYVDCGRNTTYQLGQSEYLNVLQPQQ
Chain of UniProt Q96HV5 (Q96HV5 whole entry, looked up): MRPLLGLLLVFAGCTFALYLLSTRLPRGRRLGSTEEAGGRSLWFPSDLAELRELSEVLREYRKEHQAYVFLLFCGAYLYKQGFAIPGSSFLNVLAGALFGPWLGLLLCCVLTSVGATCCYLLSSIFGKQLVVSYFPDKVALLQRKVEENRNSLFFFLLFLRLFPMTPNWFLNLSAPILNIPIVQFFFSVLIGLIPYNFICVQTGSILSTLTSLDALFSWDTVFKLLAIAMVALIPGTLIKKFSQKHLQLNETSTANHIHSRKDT
Chain of UniProt P49815 (P49815 whole entry, looked up): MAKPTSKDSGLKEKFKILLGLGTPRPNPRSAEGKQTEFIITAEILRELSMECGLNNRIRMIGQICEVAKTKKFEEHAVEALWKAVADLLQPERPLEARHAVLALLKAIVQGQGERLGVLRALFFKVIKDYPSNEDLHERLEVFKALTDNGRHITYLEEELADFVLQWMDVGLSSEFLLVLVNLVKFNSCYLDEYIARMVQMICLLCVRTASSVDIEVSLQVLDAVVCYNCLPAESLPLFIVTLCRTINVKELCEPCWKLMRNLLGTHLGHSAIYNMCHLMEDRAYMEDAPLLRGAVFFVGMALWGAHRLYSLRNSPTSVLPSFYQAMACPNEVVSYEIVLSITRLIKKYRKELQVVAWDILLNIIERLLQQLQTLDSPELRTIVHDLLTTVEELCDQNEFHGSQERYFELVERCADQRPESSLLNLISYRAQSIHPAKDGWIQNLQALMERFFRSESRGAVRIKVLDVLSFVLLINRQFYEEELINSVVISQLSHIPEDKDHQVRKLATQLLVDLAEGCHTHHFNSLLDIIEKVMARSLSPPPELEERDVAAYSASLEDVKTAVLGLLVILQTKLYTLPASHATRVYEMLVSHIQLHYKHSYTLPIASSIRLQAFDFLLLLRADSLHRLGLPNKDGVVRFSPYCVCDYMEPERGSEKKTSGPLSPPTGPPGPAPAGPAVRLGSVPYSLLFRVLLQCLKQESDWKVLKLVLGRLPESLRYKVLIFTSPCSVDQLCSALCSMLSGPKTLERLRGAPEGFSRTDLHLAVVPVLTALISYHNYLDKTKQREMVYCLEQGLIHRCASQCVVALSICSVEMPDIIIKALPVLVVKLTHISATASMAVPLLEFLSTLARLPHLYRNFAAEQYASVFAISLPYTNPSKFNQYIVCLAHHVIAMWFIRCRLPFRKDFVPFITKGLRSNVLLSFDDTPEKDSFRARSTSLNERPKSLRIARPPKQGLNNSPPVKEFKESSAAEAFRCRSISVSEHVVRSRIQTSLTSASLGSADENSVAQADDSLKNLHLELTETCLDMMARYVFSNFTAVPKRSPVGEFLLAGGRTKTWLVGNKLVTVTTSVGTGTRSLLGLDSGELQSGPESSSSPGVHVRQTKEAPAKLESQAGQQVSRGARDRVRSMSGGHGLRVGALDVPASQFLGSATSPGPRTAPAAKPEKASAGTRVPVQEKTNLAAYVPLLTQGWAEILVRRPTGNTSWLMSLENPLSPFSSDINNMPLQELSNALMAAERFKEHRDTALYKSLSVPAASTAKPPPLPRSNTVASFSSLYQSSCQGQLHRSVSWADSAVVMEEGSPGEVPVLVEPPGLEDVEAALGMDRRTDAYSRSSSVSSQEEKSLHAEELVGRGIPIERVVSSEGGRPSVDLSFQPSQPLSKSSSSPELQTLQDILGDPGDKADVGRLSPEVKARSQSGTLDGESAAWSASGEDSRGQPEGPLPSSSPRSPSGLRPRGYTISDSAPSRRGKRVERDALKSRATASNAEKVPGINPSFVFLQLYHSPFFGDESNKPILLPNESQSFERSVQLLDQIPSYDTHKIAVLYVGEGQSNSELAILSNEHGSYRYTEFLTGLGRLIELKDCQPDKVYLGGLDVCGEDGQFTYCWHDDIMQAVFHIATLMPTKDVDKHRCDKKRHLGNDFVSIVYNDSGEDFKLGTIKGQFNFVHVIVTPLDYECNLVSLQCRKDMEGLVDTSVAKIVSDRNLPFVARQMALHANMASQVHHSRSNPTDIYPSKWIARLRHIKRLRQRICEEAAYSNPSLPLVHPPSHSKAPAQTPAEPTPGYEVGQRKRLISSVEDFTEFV
Chain of UniProt Q7Z7N9 (Q7Z7N9 whole entry, looked up): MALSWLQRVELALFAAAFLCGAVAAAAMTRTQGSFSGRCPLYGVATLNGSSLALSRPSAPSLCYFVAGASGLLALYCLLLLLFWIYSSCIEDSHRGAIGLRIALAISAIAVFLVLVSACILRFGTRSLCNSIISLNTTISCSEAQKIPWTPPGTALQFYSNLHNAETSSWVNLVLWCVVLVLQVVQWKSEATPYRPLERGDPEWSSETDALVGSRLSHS
Chain of UniProt Q5U3C3 (Q5U3C3 whole entry, looked up): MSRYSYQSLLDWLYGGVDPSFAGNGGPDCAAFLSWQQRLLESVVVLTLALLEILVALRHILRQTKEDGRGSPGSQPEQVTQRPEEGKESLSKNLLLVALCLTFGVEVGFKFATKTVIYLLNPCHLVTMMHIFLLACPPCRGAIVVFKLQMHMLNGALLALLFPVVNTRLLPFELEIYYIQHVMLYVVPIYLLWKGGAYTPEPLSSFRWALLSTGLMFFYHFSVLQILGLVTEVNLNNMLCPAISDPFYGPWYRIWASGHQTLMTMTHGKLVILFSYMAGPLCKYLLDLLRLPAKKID
Chain of UniProt Q6PID6 (Q6PID6 whole entry, looked up): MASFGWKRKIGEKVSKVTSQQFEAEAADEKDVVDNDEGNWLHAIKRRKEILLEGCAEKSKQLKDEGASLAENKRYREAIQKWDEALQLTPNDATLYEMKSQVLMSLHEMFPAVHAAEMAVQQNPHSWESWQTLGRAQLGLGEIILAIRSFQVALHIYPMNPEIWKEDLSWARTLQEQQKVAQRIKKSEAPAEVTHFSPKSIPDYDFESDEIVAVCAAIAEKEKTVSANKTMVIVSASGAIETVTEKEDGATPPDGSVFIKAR
Chain of UniProt Q96AJ9 (Q96AJ9 whole entry, looked up): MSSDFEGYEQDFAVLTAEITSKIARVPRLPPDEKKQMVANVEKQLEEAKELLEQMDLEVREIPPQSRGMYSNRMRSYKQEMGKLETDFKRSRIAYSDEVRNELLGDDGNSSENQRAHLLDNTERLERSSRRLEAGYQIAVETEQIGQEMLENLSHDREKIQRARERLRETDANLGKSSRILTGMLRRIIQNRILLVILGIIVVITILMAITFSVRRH
Chain of UniProt Q5BJH2 (Q5BJH2 whole entry, looked up): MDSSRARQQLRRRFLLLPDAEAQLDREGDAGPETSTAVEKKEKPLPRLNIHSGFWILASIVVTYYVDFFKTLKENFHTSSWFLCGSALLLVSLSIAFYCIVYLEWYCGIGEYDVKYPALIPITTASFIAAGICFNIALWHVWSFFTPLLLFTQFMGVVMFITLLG
Chain of UniProt Q7Z392 (Q7Z392 whole entry, looked up): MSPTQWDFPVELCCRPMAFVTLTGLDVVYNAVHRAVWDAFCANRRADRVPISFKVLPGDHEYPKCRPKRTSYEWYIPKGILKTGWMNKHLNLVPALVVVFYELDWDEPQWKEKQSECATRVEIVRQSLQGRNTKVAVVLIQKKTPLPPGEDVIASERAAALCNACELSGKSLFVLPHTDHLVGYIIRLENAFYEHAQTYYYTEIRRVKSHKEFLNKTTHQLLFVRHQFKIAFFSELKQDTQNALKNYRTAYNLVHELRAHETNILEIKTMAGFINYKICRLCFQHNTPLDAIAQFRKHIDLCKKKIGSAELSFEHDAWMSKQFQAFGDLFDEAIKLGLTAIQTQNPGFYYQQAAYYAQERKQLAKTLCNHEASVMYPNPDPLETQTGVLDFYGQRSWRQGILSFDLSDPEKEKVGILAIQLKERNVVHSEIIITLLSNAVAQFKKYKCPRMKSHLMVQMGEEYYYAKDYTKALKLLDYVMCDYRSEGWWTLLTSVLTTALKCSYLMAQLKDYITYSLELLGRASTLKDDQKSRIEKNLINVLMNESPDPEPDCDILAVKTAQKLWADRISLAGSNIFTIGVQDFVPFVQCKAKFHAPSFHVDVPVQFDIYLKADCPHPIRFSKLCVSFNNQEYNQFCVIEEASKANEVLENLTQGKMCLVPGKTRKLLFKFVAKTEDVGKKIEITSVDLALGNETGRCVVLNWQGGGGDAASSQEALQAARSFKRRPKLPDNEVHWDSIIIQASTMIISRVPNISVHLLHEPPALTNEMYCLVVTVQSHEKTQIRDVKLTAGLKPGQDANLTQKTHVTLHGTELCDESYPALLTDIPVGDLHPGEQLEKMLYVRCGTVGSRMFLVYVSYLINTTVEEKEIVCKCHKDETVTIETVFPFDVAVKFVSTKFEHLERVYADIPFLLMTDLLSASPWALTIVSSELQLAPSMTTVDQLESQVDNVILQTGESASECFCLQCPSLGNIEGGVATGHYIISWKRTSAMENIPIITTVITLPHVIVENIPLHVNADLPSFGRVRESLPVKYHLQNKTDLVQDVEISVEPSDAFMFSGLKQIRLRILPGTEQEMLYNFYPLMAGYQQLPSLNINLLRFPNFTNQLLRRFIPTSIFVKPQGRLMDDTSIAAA
Chain of UniProt Q9UL33 (Q9UL33 whole entry, looked up): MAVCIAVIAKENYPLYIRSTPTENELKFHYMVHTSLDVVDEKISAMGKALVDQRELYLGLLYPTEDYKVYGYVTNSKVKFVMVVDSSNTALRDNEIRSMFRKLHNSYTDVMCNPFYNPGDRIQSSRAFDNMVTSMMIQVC

Target	log2 fold change [1]	log2 fold change (crizotinib)	log2 fold change [2]	log2 fold change [3]	log2 fold change (duvelisib)	log2 fold change (gandotinib)	log2 fold change (tozasertib)	log2 fold change [4]	log2 fold change (doramapimod)	log2 fold change (ispinesib)	log2 fold change (bafetinib)	log2 fold change [5]	log2 fold change (nilotinib)	log2 fold change [6]	log2 fold change (dasatinib)	log2 fold change [7]	log2 fold change [8]	log2 fold change [9]	log2 fold change (tipifarnib)	log2 fold change (mubritinib)
VPS39 (UniProt Q96JC1)	-0.037	-0.239 (active)	0.026	0.021	0.011	-0.126	-0.033	0.025	0.008	-0.187	-0.032	0.069	-0.019	-0.068	-0.15	-0.017	0.033	0.003	-0.058	0.027
TMEM164 (UniProt Q5U3C3)	0	-0.036	0.139	0.05	0.601 (active)	-0.204	0.031	0.027	0.091		-0.097	-0.155	0.023	-0.021	0.048	0.037	0.002		0.059	-0.067
TRAPPC11 (UniProt Q7Z392)	-0.004	0.008	0.051	0.075	0.043	-0.047	0.021	0.1	0.028	-0.079	0.065	0.05	-0.098	-0.129	-0.159	0.01	-0.04	-0.03	-0.06	0.04
TTI2 (UniProt Q6NXR4)	-0.066	-0.155	0.028	0.121	-0.067		0.004	0.142	0.013	-0.204	0.06		-0.028	-0.068	-0.005	0.077	-0.017	-0.007	-0.059	-0.063
TTC33 (UniProt Q6PID6)	0.056	-0.399	-0.113	0.146	0.002	-0.192		-0.06	-0.15	-0.095	0.049	0.181			0.043		-0.084	-0.069	-0.03	0.113
TOM1L2 (UniProt Q6ZVM7)	0.03	0.101	0.118	0.087	0.099			0.035	0.02				-0.047	-0.127	-0.091	-0.125	0.028			
UFM1 (UniProt P61960)	0.021	0.004	0.178	-0.062	0.146		-0.056	-0.043	-0.037	0.158	0.045		-0.011	0.025	-0.012	0.026	0.008	0.007	-0.061	0.087
TMEM179B (UniProt Q7Z7N9)	-0.005	-0.167	0.101	-0.165		-0.138	0.032		0.071	-0.099	-0.074	-0.065	0.046	-0.018		-0.013	0.154	0.019	0.167	-0.025
TSC2 (UniProt P49815)	-0.09	0.065	-0.139	0.218		-0.091	-0.172		0.09	0.012	-0.024	0.109					0.066	0.047	0.019	-0.048
TMEM106B (UniProt Q9NUM4)	-0.024	-0.382 (active)	0.389	-0.054	0.03	-0.021	-0.073	0	0.014		-0.094	0.035	-0.015	0.02	0.098	-0.007	0.083		0.029	0.023
TRIQK (UniProt Q629K1)	0.003	0.024	0.072	0.017	0.073		-0.003	-0.006	0.008	0.182	-0.059				0.007		-0.007	-0.03		-0.002
TRIM4 (UniProt Q9C037)	0.114	0.045	0.037	0.061		-0.023	0.023		0.092	-0.033	0.039	-0.015	0.111	0.101		0.058	0.042	-0.138	-0.014	0.033
TMEM41A (UniProt Q96HV5)	-0.023	0.139	0.137		-0.001	-0.044	-0.138	0	0.025	0.065	-0.037	0.276 (active)	-0.008	-0.01	0.054	-0.049		0.082	0.026	0.062
TRAPPC2L (UniProt Q9UL33)	0.009	-0.035	0.054	0.035	0.026	-0.023	0.015	0.001	-0.143	0.119	-0.042	-0.02	-0.062	-0.068	-0.118	0.064	-0.041	-0.111	-0.111	0.013
VTI1A (UniProt Q96AJ9)	-0.007	-0.072	0.038	-0.022	0.1	0.046	0.038	-0.019	0.054	-0.237	-0.004	-0.061	-0.006	-0.001	0.004	-0.005	-0.001	0.01	0.081	-0.007
TMEM128 (UniProt Q5BJH2)	0.001	0.234	-0.062	0.025	-0.009		0.06	0.016	-0.138	0.021	-0.065		-0.008	0.003	-0.01	-0.031	0.061	-0.021	0.066	
VPS33A (UniProt Q96AX1)	-0.031	-0.218	0.014	0.043	0.029	-0.091	0.036	0.049	-0.017	-0.154	-0.066	0.091	-0.071	-0.124	-0.123	-0.039	-0.019	-0.094	-0.064	0.098
TMEM184C (UniProt Q9NVA4)	0.117	-0.267	0.019	-0.049	-0.046	-0.038	0.046	0.036	0.019	-0.365 (active)	-0.132	-0.111	-0.007	-0.047	0.116	-0.009	0.15	-0.092		0.01
